Results as given in PubChem BioAssay (NCI).
About 79,000 compounds went through this panel and 15% of them were active in at least one assay; those are over-represented in the sample as a whole. The source made the active and inactive calls. Rule as the data show it: active = growth inhibition above about 70%; inactive = the rest.

Experiments:
[1] = NCI Yeast Anticancer Drug Screen. Data for the rad50 strain (AID 155);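 also: 0% = growth of vehicle-only cultures of the same strain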; settings: S. cerevisiae rad50 strain growth inhibition; at 50.0 µM; hits give high values
Method in brief: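 Relative growth inhibition (compound vs vehicle) was measured in yeast with a defined repair-gene alteration.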

[2] = NCI Yeast Anticancer Drug Screen. Data for the mec2-1 strain (AID 157); settings: S. cerevisiae mec2-1 strain, at 50.0 µM, hits give high values
Method in brief: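 Each compound was tested on mec2-1 yeast, a strain altered in DNA damage repair or cell cycle control. Growth inhibition is reported relative to vehicle.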

[3] = NCI Yeast Anticancer Drug Screen. Data for the sgs1 mgt1 strain (AID 161);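 also: 0% = growth of cultures given vehicle only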; settings: S. cerevisiae sgs1 mgt1 strain, at 50.0 µM, hits give high values
Method in brief: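 Mutant yeast exposed to compound; growth scored against vehicle-only wells.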

[4] = NCI Yeast Anticancer Drug Screen. Data for the cln2 rad14 strain (AID 165);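 also: 0% = growth equal to vehicle treated cultures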; settings: S. cerevisiae cln2 rad14 strain, at 50.0 µM, hits give high values
Method in brief: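 Test compounds were added to cln2 rad14 yeast cultures; inhibition of growth was then determined by comparison with vehicle treatment.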

[5] = NCI Yeast Anticancer Drug Screen. Data for the bub3 strain (AID 167); settings: S. cerevisiae bub3 mutant strain, at 50.0 µM, hits give high values
Method in brief: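 Screening used yeast with an engineered genetic alteration affecting cell cycle control. Compound-exposed cultures were compared with vehicle cultures, and reduced growth was taken as inhibition.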

[6] = NCI Yeast Anticancer Drug Screen. Data for the mlh1 rad18 strain (AID 175); settings: S. cerevisiae mlh1 rad18 strain growth inhibition; at 50.0 µM; hits give high values
Method in brief: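 Inhibition values reflect reduced growth of mutant yeast versus vehicle-treated controls following compound exposure; the mutations affect DNA damage repair.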

Measured: growth inhibition

CC1C2CC(CC2(C)O)C1(C)C (stereo unspecified)
inactive: [1] 8.45% | [2] -3.1% | [3] 3.35% | [4] 9.05% | [5] -3.3% | [6] -7.35%

O=C(NN1CCCCC1)NN1CCCCC1
inactive: [1] 5.35% | [2] -2.5% | [3] 8.6% | [4] 20.1% | [5] 24% | [6] 18.2%

CCCCCCCCCCCCCCCCSC1=C(Cl)C(=O)C(OC)=C(OC)C1=O
inactive: [1] 25.6% | [2] -4.7% | [3] 21.1% | [4] -26% | [5] 0.25% | [6] 9.4%

COc1cc(/C=C/C(=O)NCCCCN)ccc1O
inactive: [1] 19.6% | [2] 8.9% | [3] 21.8% | [4] 9.6% | [5] 13% | [6] 19.7%

O=C=Nc1ccc(Cc2ccc(N=C=O)cc2)cc1
inactive: [1] -13.7% | [2] 6.7% | [3] -7.45% | [4] -15.2% | [5] -23.9% | [6] -36.5%

CCC1(CC)C(=O)N(C(=O)c2cc(OC)c(OC)c(OC)c2)N(C(=O)c2cc(OC)c(OC)c(OC)c2)C1=O
inactive: [1] 13.2% | [2] -0.1% | [3] -2.2% | [4] -11% | [5] 6.75% | [6] 14.8%

COC1=C(N)C(=O)c2nc(C)ccc2C1=O
inactive: [1] 45.8% | [2] 44.4% | [3] 55.5% | [4] -3.9% | [5] 56.9% | [6] 66.5%

CN(CC(=O)O)c1ccc([N+](=O)[O-])cc1[N+](=O)[O-]
inactive: [1] 8.75% | [2] 8.55% | [3] 10.4% | [4] 52.9% | [5] 26.4% | [6] -1.15%

Cc1cn(C2CC3OP(=O)(OCc4ccccc4)OCC3O2)c(=O)[nH]c1=O (stereo unspecified)
inactive: [1] 5.35% | [2] 7.1% | [3] 16.1% | [4] 7.25% | [5] 8% | [6] 4.15%

O=C1c2ccccc2C(=O)N1C[P+](c1ccccc1)(c1ccccc1)c1ccccc1
inactive: [1] 41.9% | [2] 28.8% | [3] 32.4% | [4] 16.2% | [5] 2.25% | [6] 12.4%

CCCCNC(=S)/N=C/c1c(O)c2ccccc2[nH]c1=O
inactive: [1] -39.7% | [2] -15.2% | [3] -52.9% | [4] -18.9% | [5] 3.9% | [6] -41%

Cc1ccc(S(=O)(=O)N2CCC[C@@H]2C(=O)O[C@@H]2CCC3CC=CC32)cc1 (stereo partly specified)
inactive: [1] 3.65% | [2] -17.3% | [3] 10.2% | [4] -1.8% | [5] -12.3% | [6] -0.1%

O=c1[nH]c2c(Cl)cccc2c2ccccc12
inactive: [1] 40.5% | [2] 18.9% | [3] -7.45% | [4] -18.1% | [5] -17.9% | [6] 14.3%

BrCCOC(OCCBr)(c1ccccc1)c1ccccc1
inactive: [1] 19.8% | [2] -10.9% | [3] 2.3% | [4] 11.5% | [5] 4.95% | [6] 6.3%

Cc1ccc(NC(=S)N2CCCCC2)cc1C
inactive: [1] -1.9% | [2] 13.2% | [3] 19.3% | [4] -19.2% | [5] 25.4% | [6] 15.4%

Cn1cnc([N+](=O)[O-])c1Sc1n[nH]c(-c2ccc(Cl)cc2)n1
inactive: [1] -11.6% | [2] 1.7% | [3] -7.75% | [4] 21.4% | [5] 17.1% | [6] -6.05%

CC(C)(C)c1ccc(OC(=O)NCCCCCCNC(=O)Oc2ccc(C(C)(C)C)cc2)cc1
inactive: [1] -5.65% | [2] 23.9% | [3] 4.8% | [5] -2.85% | [6] -8.5%
active: [4] 92.3%

COC(=O)c1cc(=O)[nH]c2c1c(=O)[nH]c(=O)n2C
inactive: [1] 5.7% | [2] 9% | [3] -4.7% | [4] -39.2% | [5] 7.1% | [6] 21.4%

CCCc1ccccc1[N+](=O)[O-]
inactive: [1] 0.25% | [2] -14.9% | [3] -10.5% | [4] -4.35% | [5] 8.7% | [6] -7.1%

COc1ccc(Cc2ccc3c(c2)OCO3)cc1C
inactive: [1] -12.1% | [2] -14.2% | [3] 9.7% | [4] -9.55% | [5] 6.45% | [6] -3.95%

Cc1ccc(C(C)C)cc1[N+](=O)[O-]
inactive: [1] 9.9% | [2] -3.55% | [3] -17.7% | [4] -41% | [5] -13.6% | [6] -21.3%

CCSC1=C(SCC)C(=O)C(SCC)=C(SCC)C1=O
inactive: [1] -1.25% | [2] 16.1% | [3] 13.9% | [4] -22.4% | [5] -1.65% | [6] 15.4%

O=C(N/N=C/c1ccc(O)cc1)c1ccccc1NC(=O)C1CC1
inactive: [1] 3.25% | [2] 23.7% | [3] 18.9% | [4] 2.55% | [5] -0.85% | [6] -21.1%

O=C1NC(=O)c2c(Br)c(Br)c(Br)c(Br)c21
inactive: [1] -20.6% | [2] -32.9% | [3] 2.35% | [4] 9.6% | [5] -16.6% | [6] -1.55%

C/C=C/C=C/C=N\O
inactive: [1] 16.6% | [2] 3.1% | [3] -6.65% | [4] -2.8% | [5] -1.45% | [6] 6.8%

O=C(/C=C/c1ccc(OCc2ccccc2)c(OCc2ccccc2)c1)OCc1ccccc1
inactive: [1] -12% | [2] -9.65% | [3] -5.15% | [4] -33.9% | [5] -3.45% | [6] -34.8%

O=C([O-])C[n+]1ccccc1
inactive: [1] -11.3% | [2] -2.75% | [3] -14.5% | [4] -35.9% | [5] -19.1% | [6] -14.4%

O=[N+]([O-])/C(N=Nc1ccc2ccccc2c1Br)=N/Nc1ccc2ccccc2c1Br
inactive: [1] 34.5% | [2] 5.85% | [3] 19.4% | [4] -2.85% | [5] -0.2% | [6] 13.2%

CCOC(=O)c1cc(-c2ccccc2)nc2nc(N)ccc12
inactive: [1] 15.2% | [2] -3.15% | [3] 5.65% | [4] 9.05% | [5] 13.2% | [6] 15.2%

Cc1ccccc1NC(=O)c1ccc(C(=O)Nc2ccccc2C)cc1
inactive: [1] 11% | [2] -10.8% | [3] 9.2% | [4] 7.8% | [5] 1.05% | [6] 35.9%

C/C(=N/O)C1c2ccccc2Cc2ccccc21
inactive: [1] -11.5% | [2] -11.8% | [3] -24.4% | [4] -12.8% | [5] -1.8% | [6] -22.5%

O=S(=O)(c1ccccc1)C1C2CCC(O2)C1S(=O)(=O)c1ccccc1 (stereo unspecified)
inactive: [1] 19.4% | [2] 7.8% | [3] 15.7% | [4] 30.9% | [5] 29.6% | [6] 10.1%

O=C(O)/C=C\Sc1ccccc1C(=O)O
inactive: [1] 2.05% | [2] -15.9% | [3] -6.5% | [4] -2.05% | [5] -10.2% | [6] 23.1%

CCCCCC1NC(C)(C)CO1 (stereo unspecified)
inactive: [1] 1.25% | [2] -2.95% | [3] -0.85% | [4] 1.95% | [5] 9.65% | [6] 10.7%

O=C1CSC(=S)N1Nc1ccccc1
inactive: [1] 2.45% | [2] -22.2% | [3] 22.2% | [4] 3.15% | [5] -15.8% | [6] -10.1%

CC12CCC(=O)OC1(C)OC(=O)CC2 (stereo unspecified)
inactive: [1] 10.4% | [2] 17.1% | [3] 2.85% | [4] -5.75% | [5] 7.7% | [6] -7.7%

Nc1nc(SCCCc2ccccc2)c2[nH]cnc2n1
inactive: [1] 7.95% | [2] -2.9% | [3] -3.4% | [4] 25.1% | [5] 31.6% | [6] -6.55%

O=C1C(Nc2ccccc2)=C(c2ccccc2)C(=O)N1c1ccccc1
inactive: [1] 1.15% | [2] -7.55% | [3] 0.7% | [4] -46.2% | [5] -11.8% | [6] -10.8%

O=C(Cn1ccc(=O)[nH]c1=O)Nc1ccc(C(=O)O)c(O)c1
inactive: [1] 0.45% | [2] -43.1% | [3] -24.9% | [4] -45.8% | [5] -31.4% | [6] 0.55%

O=C(O)C(CCC1CCC=CCC1)C(=O)O
inactive: [1] -13.8% | [2] -6.7% | [3] -9.25% | [4] -2.45% | [5] 5.6% | [6] -7.05%

COC(=O)c1cccnc1F
inactive: [1] 3.9% | [2] -15.2% | [3] -14.7% | [4] -1.65% | [5] -30.2% | [6] -2.45%
